Laboratory results taken from ChEMBL document CHEMBL5308504, “Tm Shift (DSF) assay results for EUbOPEN Chemogenomics Library” (2023).

How the values were obtained:
[1] = biological target: Bromodomain-containing protein 4 (Homo sapiens) (UniProt O60885); details: Compound concentration 20.0 uM, Protein concentration 2.0 uM, Result type QC Liability
[2] = biological target: T1, Transcription intermediary factor 1-alpha (Homo sapiens) (UniProt O15164); details: Compound concentration 20.0 uM, Protein concentration 2.0 uM, Result type QC Liability
T1 sequence (whole entry): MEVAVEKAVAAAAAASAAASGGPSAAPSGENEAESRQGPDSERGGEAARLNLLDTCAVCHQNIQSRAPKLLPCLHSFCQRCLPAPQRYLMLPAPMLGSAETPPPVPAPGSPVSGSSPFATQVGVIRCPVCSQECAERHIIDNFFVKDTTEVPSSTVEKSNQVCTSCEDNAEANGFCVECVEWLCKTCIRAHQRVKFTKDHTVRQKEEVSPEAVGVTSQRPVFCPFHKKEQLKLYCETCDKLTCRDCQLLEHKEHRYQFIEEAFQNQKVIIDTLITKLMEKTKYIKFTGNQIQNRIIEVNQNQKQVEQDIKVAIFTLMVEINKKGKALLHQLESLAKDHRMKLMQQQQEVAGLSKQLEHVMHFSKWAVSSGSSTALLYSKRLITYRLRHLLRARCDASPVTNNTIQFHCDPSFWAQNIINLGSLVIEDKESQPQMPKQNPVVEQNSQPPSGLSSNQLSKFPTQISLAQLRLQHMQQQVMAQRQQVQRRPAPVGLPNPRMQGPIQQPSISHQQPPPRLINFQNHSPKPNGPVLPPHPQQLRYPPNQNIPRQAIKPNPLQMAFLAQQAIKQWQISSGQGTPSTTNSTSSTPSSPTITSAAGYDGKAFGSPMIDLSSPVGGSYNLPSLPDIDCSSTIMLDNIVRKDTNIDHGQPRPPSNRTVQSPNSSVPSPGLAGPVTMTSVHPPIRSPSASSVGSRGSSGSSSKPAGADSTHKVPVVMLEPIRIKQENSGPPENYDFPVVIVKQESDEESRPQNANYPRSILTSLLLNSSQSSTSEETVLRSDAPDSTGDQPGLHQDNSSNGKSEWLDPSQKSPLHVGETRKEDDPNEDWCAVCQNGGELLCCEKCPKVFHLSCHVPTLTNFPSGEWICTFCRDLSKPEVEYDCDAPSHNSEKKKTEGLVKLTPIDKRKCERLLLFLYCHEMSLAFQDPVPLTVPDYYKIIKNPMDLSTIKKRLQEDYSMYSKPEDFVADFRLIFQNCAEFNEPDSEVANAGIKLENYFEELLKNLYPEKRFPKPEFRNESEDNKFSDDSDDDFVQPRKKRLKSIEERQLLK

Row | Compound | ΔTm [1] [°C] | ΔTm [2] [°C]
1 | Cn1cc(-c2ccc(-c3cncc(Cl)c3N3CCC4(CCNC4=O)CC3)cc2)cn1 | 0.07 | -2
2 | O=C(O)CCn1c2c(c3ccccc31)C[C@H](NS(=O)(=O)c1ccc(F)cc1)CC2 | -1.19 | -1.73
3 | NC(=O)OC[C@H](NC(=O)Cn1nc(-c2ccc(Cl)cc2)n(C[C@H](O)C(F)(F)F)c1=O)c1cccc(C(F)(F)F)c1 | 0.39 | 0.59
4 | O=C(CCSCc1ccco1)NNC(=O)N1Cc2ccccc2Oc2ccc(Cl)cc21 | -3.5 | -1.32
5 | Nc1ncnc2c1c(COc1cccc(Cl)c1)nn2C1CCOCC1 | -0.35 | -2.38
6 | COc1cc(C(=O)NC2CCN(C)CC2)ccc1Nc1ncc(C(F)(F)F)c(NCc2ccc(C)cc2N(C)S(C)(=O)=O)n1 | -2.71 | -3.38
7 | COc1cc(C(=O)NCCOCCOCCOCCC(=O)Nc2cccc3c2C(=O)N(C2CCC(=O)NC2=O)C3=O)ccc1Nc1ncc(C(F)(F)F)c(Oc2cccc3c2C(=O)CC3)n1 (centres undefined) | -4.34 | 0.52
8 | Cc1c(CCC(=O)O)cccc1NC(=O)[C@@H](c1ccc(-c2cncc(Cl)c2)c(F)c1)C1CCCC1 | 0.73 | 0.32
9 | NCCCc1c(C(=O)O)[nH]c2ccc(C(=O)Nc3ccccc3)cc12 | -2.73 | -4.02
10 | C[C@H]1CN(C2COC2)CCN1c1ccc(Nc2cc(-c3ccnc(N4CCn5c(cc6c5CC(C)(C)C6)C4=O)c3CO)cn(C)c2=O)nc1 | -1.88 | 0.42
11 | CC(C)(O)[C@H]1CC[C@H](Nc2ccc3ncc(-c4cccc(C(F)(F)F)c4)n3n2)CC1 | -0.97 | -1.82
12 | CCN(CC)C/C=C/C(=O)Nc1cc2c(Nc3ccc(F)c(Cl)c3)ncnc2cc1OCC1CC1 | -1.26 | -0.54
